Potency data for 49 compounds are collected here from PubChem BioAssay (NCATS).

Molecules are shown by their SMILES. Records with an inconclusive call do not appear. Active and inactive are the calls of the source. Calls come from the whole dose curve; tested in HEK293 reporter line.

Test [1] in a line: qHTS for Inhibitors of the Functional Ribonucleoprotein Complex (vRNP) of Lassa (LASV) Arenavirus: LASV Primary Screen - GLuc reporter signal (AID 1347082). Note: nearly all actives have a fitted effect of over 60% in size. Particulars: LASV minigenome vRNP, Gaussia luciferase reporter; series mostly up to 57.5 µM. Background: In qHTS, concentration-response curves come from the screen itself.
Test [2] can be described thus: qHTS for Inhibitors of the Functional Ribonucleoprotein Complex (vRNP) of Lassa (LASV) Arenavirus: Viability assay - alamar blue signal for LASV Primary Screen (AID 1347083). Note: nearly all actives have a fitted effect of over 80% in size. Particulars: cell viability, alamar blue fluorescence (LASV minigenome counter-screen); series mostly up to 57.5 µM.
Potency is the fitted concentration of half-maximal effect.

`Cc1cc(Nc2nc(N[C@@H](C)c3ncc(F)cn3)ncc2Cl)n[nH]1`: the Potency result in test [1] and in test [2] was “inactive” throughout.
Take `CN1C(=O)c2ccccc2C1=O`: the Potency entry in test [1] was “inactive”.
As to `COc1ccc(C2=N[C@H](c3ccc(Cl)cc3)[C@H](c3ccc(Cl)cc3)N2C(=O)N2CCNC(=O)C2)c(OC(C)C)c1`, the Potency entry in test [1] and in test [2] was “inactive” each time.
Regarding `CC(C)(C)c1cc(NC(=O)Nc2ccc(-c3cn4c(n3)sc3cc(OCCN5CCOCC5)ccc34)cc2)no1`, the Potency entry in test [1] was “inactive”.
`Cc1cccc(-c2[nH]c(C(C)(C)C)nc2-c2ccc3nccnc3c2)n1`: the Potency in test [1] is 9.68 µM (active).
Regarding `CC(C)OC(=O)C1=CN(C(=O)c2ccc(F)c(F)c2)CC(C)(C)c2c1[nH]c1ccccc21`, the Potency entry in test [1] is “inactive”.
On to `O=C(O)CC(O)C(=O)O` (stereo not drawn), for which the Potency entry in test [1] and in test [2] was “inactive” each time.
For the compound `Cc1nn(Cc2ccccc2Cl)c(C)c1CN(C)CC(O)COc1ccc(Cl)cc1` (stereo not drawn), the Potency result in test [1] and in test [2] was “inactive” in each case.
With `CCC(=O)N1CCN(c2ccc(-n3c(=O)ccc4cnc5ccc(-c6cnc7ccccc7c6)cc5c43)cc2C(F)(F)F)CC1`, the Potency is 0.0385 µM (active) in test [1] and 0.0153 µM (active) in test [2].
For the compound `Brc1ccccc1-c1ccccc1`, the Potency entry in test [1] and in test [2] was “inactive” throughout.
On to `CNC(=O)c1cc(Oc2ccc(NC(=O)Nc3cc(C(C)(C)C)nn3-c3ccc4ncccc4c3)c(F)c2)ccn1`, for which the Potency in test [1] was 7.69 µM (active); in test [2] it was 19.3 µM (active).
Take `C1=CCOCc2cc(ccc2OCCN2CCCC2)Nc2nccc(n2)-c2cccc(c2)OCC1`: the Potency in test [1] was 12.2 µM (active); in test [2] it was 7.69 µM (active).
In the case of `CC(C)(N)C(=O)N[C@H](COCc1ccccc1)C(=O)N1CCC2(CC1)CN(S(C)(=O)=O)c1ccccc12`, the Potency result in test [1] was “inactive”.
For `CCOc1cc2ncc(C#N)c(Nc3ccc(F)c(Cl)c3)c2cc1NC(=O)C=CCN(C)C`, the values for the Potency in test [1] and in test [2] were 10.9 µM (active) and 1.93 µM (active), respectively.
For the compound `COc1cc2ncnc(-n3nc(-c4ccccn4)nc3N)c2cc1OC`, the values for the Potency in test [1] and in test [2] were 13.7 µM (active) and 19.3 µM (active), respectively.
For `CCOC(=O)C(C)Oc1cccc2c(=O)n(CC(=O)Nc3ccc4c(c3)OCCO4)ccc12` (stereo not drawn), the Potency entry in test [1] and in test [2] was “inactive” throughout.
For the compound `O=C1C(CCC(O)c2ccc(F)cc2)C(c2ccc(O)cc2)N1c1ccc(F)cc1` (stereo not drawn), the Potency entry in test [1] and in test [2] was “inactive” in each case.
With `CS(=O)(=O)c1ccc(C(=O)Nc2ccc(Cl)c(-c3ccccn3)c2)c(Cl)c1`, the Potency entry in test [1] is “inactive”.
In the case of `CCOC(=O)c1cccnc1`, the Potency result in test [1] and in test [2] was “inactive” each time.
As to `CCN(CC)c1ccc(C(=C2C=CC(=[N+](CC)CC)C=C2)c2cc(S(=O)(=O)O)ccc2S(=O)(=O)[O-])cc1`, the Potency result in test [1] is “inactive”.
As for `CC1(C)SCCN(S(=O)(=O)c2ccc(OCC#CCO)cc2)[C@@H]1C(=O)NO`, the Potency entry in test [1] and in test [2] was “inactive” in each case.
`O=c1[nH]nc(Sc2ncc([N+](=O)[O-])s2)n1-c1ccc2c(c1)OCCO2`: in test [1], the Potency entry was “inactive”.
For `Nc1cccc(S(=O)(=O)N2CCCN(S(=O)(=O)c3ccc4c(c3)OCCO4)CC2)c1`, the Potency entry in test [1] and in test [2] was “inactive” in each case.
On to `CNC(=O)c1cc(Oc2ccc(NC(=O)Nc3ccc(Cl)c(C(F)(F)F)c3)c(F)c2)ccn1`, for which the Potency result in test [1] is “inactive”.
As for `O=C(Nc1ccccc1-c1cn2c(CN3CCNCC3)csc2n1)c1cnc2ccccc2n1`, the Potency result in test [1] and in test [2] was “inactive” each time.
`N#Cc1ccc(COC[C@H]2O[C@@H](n3c(NCc4ccc(Cl)c(Cl)c4)nc4c(N)ncnc43)[C@@H](O)[C@@H]2O)cc1`: in test [1], the Potency entry is “inactive”.
Take `CC(C)C[C@H](NC(=O)CNC(=O)c1cc(Cl)ccc1Cl)B(O)O`: the Potency in test [1] was 7.69 µM (active); in test [2], 1.53 µM (active).
`O=S(c1cc(Cl)cc(Cl)c1O)c1cc(Cl)cc(Cl)c1O`: the Potency result in test [1] and in test [2] was “inactive” in each case.
For `Cc1ccc(NC(=O)c2ccc(CN3CCN(C)CC3)cc2)cc1Nc1nc(-c2cccnc2)cs1`, the Potency result in test [1] was “inactive”.
As to `Cc1cnc(Nc2ccc(OCCN3CCCC3)cc2)nc1Nc1cccc(S(=O)(=O)NC(C)(C)C)c1`, the Potency entry in test [1] was “inactive”.
For the compound `CN1CCN(CCOc2cc(OC3CCOCC3)c3c(Nc4c(Cl)ccc5c4OCO5)ncnc3c2)CC1`, the Potency result in test [1] was “inactive”.
`Cc1ccc(NC(=O)c2cccc(C(C)(C)C#N)c2)cc1Nc1ccc2ncn(C)c(=O)c2c1`: the Potency entry in test [1] was “inactive”. Also, the Potency in test [2] is 17.2 µM (active).
On to `CNc1nccc(-c2cccnc2Oc2cc(C(=O)Nc3cccc(C(F)(F)F)c3)ccc2C)n1`, for which the Potency entry in test [1] was “inactive”.
Still for that read-out and setting: the value for `O=C(c1cc(Cc2n[nH]c(=O)c3ccccc23)ccc1F)N1CCN(C(=O)C2CC2)CC1` was “inactive”.
Consider `Fc1ccc(Cl)cc1-c1nc(Nc2ccncc2)c2nccnc2n1`, for which the Potency entry in test [1] and in test [2] was “inactive” throughout.
For `CCCCOCCOc1nc(-c2ccc(C(=O)O)c(F)c2)sc1C`, the Potency result in test [1] and in test [2] was “inactive” each time.
In the case of `CCn1c(-c2nonc2N)nc2cnc(Oc3cccc(NC(=O)c4ccc(OCCN5CCOCC5)cc4)c3)cc21`, the Potency in test [1] is 15.3 µM (active); in test [2], 12.2 µM (active).
Consider `Cc1c(C(=O)Nc2ccc(N3C[C@@H](C)O[C@@H](C)C3)nc2)cccc1-c1ccc(OC(F)(F)F)cc1`, for which the Potency result in test [1] and in test [2] was “inactive” throughout.
`COc1nc(C)cnc1NS(=O)(=O)c1cccnc1-c1ccc(-c2nnco2)cc1`: the Potency result in test [1] and in test [2] was “inactive” throughout.
For the compound `OCCC#Cc1nc(-c2ccc(F)cc2)c(-c2ccncc2)n1CCCc1ccccc1`, the Potency result in test [1] and in test [2] was “inactive” each time.
Take `NC(=O)c1ccc(I)c([N+](=O)[O-])c1`: the Potency entry in test [1] and in test [2] was “inactive” in each case.
`Cc1cc(C=c2sc3nc4ccccc4n3c2=O)c(C)n1-c1ccccc1`: the Potency entry in test [1] and in test [2] was “inactive” in each case.
In the case of `Cc1cc([C@@H](C)Nc2ccccc2C(=O)O)c2nc(N3CCOCC3)cc(=O)n2c1`, the results for the Potency in test [1] and in test [2] were 39.5 µM (active) and 5.59 µM (active), respectively.
Consider `CCN(CC)CCc1nc(-c2ccccc2)no1`, for which the Potency result in test [1] and in test [2] was “inactive” each time.
Regarding `CCCCCN(CCC12CC3CC(CC(C3)C1)C2)C(=O)NCCCc1ccncc1`, the Potency result in test [1] and in test [2] was “inactive” throughout.
Turning to `C[C@@H](N)C1CCC(C(=O)Nc2ccncc2)CC1` (stereo partly drawn), in test [1], the Potency entry is “inactive”. In test [2], the Potency was 21.7 µM (active).
`COc1c(C)cnc(Cn2cnc3c(Cl)nc(N)nc32)c1C`: the Potency in test [1] was 1.37 µM (active); in test [2] it was 0.611 µM (active).
On to `CCCn1c(=O)c2[nH]c(C34CC5CC3C[C@@H](C5)C4)nc2n(CCC)c1=O`, for which the Potency result in test [1] and in test [2] was “inactive” each time.
On to `CC(C)(C)c1cc(C=C(C#N)C#N)cc(Br)c1O`, for which the Potency result in test [1] and in test [2] was “inactive” throughout.
